Compound activity (PubChem BioAssay)
DUSP3 inh – blocks human VHR1 dual specificity phosphatase | recombinant VHR phosphatase, pNPP absorbance | inhibition, % at 13.3 µM | 290,000 compounds, 0.52% hits; in the data active = inhibition above about 50%
Target sequence (P51452 whole entry, looked up): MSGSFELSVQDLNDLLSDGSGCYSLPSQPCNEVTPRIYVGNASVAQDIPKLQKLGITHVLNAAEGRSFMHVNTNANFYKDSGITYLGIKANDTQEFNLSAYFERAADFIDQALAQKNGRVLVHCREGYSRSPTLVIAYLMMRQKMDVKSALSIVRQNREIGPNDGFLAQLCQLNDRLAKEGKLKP
BJeLR lethal – kills HRASV12-expressing BJeLR cells. BJeLR (HRASV12) viability, CellTiter-Glo ATP luminescence, 48 h. inhibition, % (no concentration beside the values). 300,000 compounds, 0.17% hits. AID 1554; in the data active = inhibition above about 50%
PrPC TRFRET – reduces human prion protein on the cell surface; P04156; cell surface PrPC, TR-FRET read-out; inhibition, % at 13.8 µM; 370,000 compounds, 0.43% hits; AID 720596; in the data active = inhibition above about 24%; note: 0% = median of the test wells and 100% = reference compound wells
PrP 5UTR inh – suppresses PrP 5' UTR mRNA reporter expression | cell-based PrP 5' UTR mRNA reporter, plate reader | inhibition, % (concentration not given with the values) | 340,000 compounds, 0.35% hits | AID 488862; in the data active = inhibition above about 52%; note: 0 = median of the neutral control wells
PfHsp40 rescue – compounds rescuing yeast from Plasmodium falciparum HSP40 toxicity. S. cerevisiae expressing PfHsp40, growth rescue, ATP luminescence. 340,000 compounds, 0.68% hits. growth rescue, % at 12.5 µM; in the data active = growth rescue above about 28%, passing the limit was not always enough;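 note: yeast W303a lacking pdr1 and pdr3 grown in galactose medium; growth measured after three days at 30 °C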
MazF activator – MazEF (E. coli) toxin RNase activation; 350,000 compounds, 0.32% hits; AID 504720; FAM/BHQ RNA-DNA oligo cleavage fluorescence, 5 h; activation, % at 20 µM; in the data active = activation above about 50%
Target sequence (P0AE70 whole entry, looked up): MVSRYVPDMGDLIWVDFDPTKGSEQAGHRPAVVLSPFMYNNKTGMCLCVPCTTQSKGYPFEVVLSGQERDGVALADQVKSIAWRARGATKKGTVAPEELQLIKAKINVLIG
Numbers without * were called inactive; x = no result given; + = active, no number. Hits are enriched below; roughly 2.1% of the tested compounds scored in any of these assays.

SMILES	DUSP3 inh	BJeLR lethal	PrPC TRFRET	PrP 5UTR inh	PfHsp40 rescue	MazF activator
CC1(C(=O)NS(=O)(=O)C2CC2)CCN(C(=O)c2cc3ccccc3s2)C1 (stereo not drawn)	x	x	-3	x	x	x
CCC1CN(S(=O)(=O)c2ccc3c(c2)NC(=O)CC(=O)N3)c2cc(Cl)ccc2O1 (stereo not drawn)	9	8	4	4	0	14
COc1cc(/C=C(\C#N)C(=O)NC2CCCCC2C)ccc1OS(=O)(=O)c1ccc(C)cc1 (stereo not drawn)	23	84*	-2	-16	0	1
O=C(NCC(=O)N1CCN(c2ccc(C(F)(F)F)cn2)CC1)c1ccc(Br)o1	x	x	14	-21	-1	4
O=[N+]([O-])c1cccc(OCc2cn3cccnc3n2)c1	53*	-5	-32	-24	-2	-31
COc1ccc(O)c(/C=N/NC(=O)c2ccc(CSc3nc(C)cc(C)n3)cc2)c1	-6	46	10	19	52*	-5
Cc1ccc(OCC(=O)OC(C)C(=O)NC2CCCCC2C)cc1C (stereo not drawn)	x	x	-10	-9	0	-3
Clc1ccccc1C(c1ccccc1)(c1ccccc1)n1ccnc1	3	1	16	-43	173*	3
COC(CNC(=O)[C@H](Cc1ccccc1)NC(C)(C)C(=O)NC1CCCCC1)OC	x	x	0	x	x	x
COc1ccccc1Sc1nc(-c2ccccn2)ncc1OC	19	0	10	-5	1	1
Cc1ccc(C(=O)Nc2cccc(S(=O)(=O)N3CCCC3)c2)o1	x	x	-8	-27	0	-2
CC[C@H](C)[C@@H](C(=O)NCCCCCCCCCCC(=O)N1CCNCC1)n1cc(CCCCN=C(N)N)nn1	x	x	7	-10	0	8
Cc1ccc(O)c(-c2cc(-c3cccc(Br)c3)n[nH]2)c1	-5	-8	-1	-59	119*	4
Cc1ccc2c(C(=O)CN3CCN(C(=O)c4ccco4)CC3)c(C)[nH]c2c1	1	7	0	0	-1	11
CCn1c(=O)n(CC)c2cc(N3CCCC3)c(NC(=O)c3ccc(C)cc3)cc21	56*	5	9	-13	14	4
CNC(=S)N(CCc1c(C)[nH]c2ccc(OC)cc12)Cc1ccco1	57*	-8	1	-1	-1	-9
Cc1ccccc1N1CCN(C2CCCN(C(=O)CCN3CCCO3)C2)CC1 (stereo not drawn)	33	-11	6	-5	1	0
CCCCCCCCCCOC(=O)Cn1c(COc2ccccc2)[n+](C)c2ccccc21	2	5	22	-33	336*	-58
Cc1cc(C)cc(N2C(=O)NC(=O)/C(=C\c3cc(C)n(C)c3C)C2=O)c1	-3	4	-4	-24	2	92*
O=C(Nc1ccc(F)cc1)C(CCc1ccccc1)N1CCN(c2cccc(C(F)(F)F)n2)CC1 (stereo not drawn)	x	x	15	x	x	x
CCOc1cccc(C2c3c(oc4cc(C)c(C)cc4c3=O)C(=O)N2CCCN(C)C)c1 (stereo not drawn)	50*	x	x	x	x	x
Cc1ccc(NC(=S)N2CCC(NC(=O)c3cccc(F)c3)CC2)cc1	55*	-12	-3	-16	1	0
CC(=O)N1c2ccc(C)cc2Sc2c1ccc1ccccc21	x	x	11	-51	30*	11
O=C(Nc1ccccc1)c1ccc(NCCc2ccccc2)c([N+](=O)[O-])c1	14	-19	1	-16	0	+
O=C(NCCCn1ccnc1)c1[nH]c(C(F)(F)F)nc1-c1ccccc1	x	x	-6	x	x	x
SMILES	DUSP3 inh	BJeLR lethal	PrPC TRFRET	PrP 5UTR inh	PfHsp40 rescue	MazF activator
COc1ccc(NC(=O)/C(Cl)=C(/Cl)S(=O)(=O)Cc2ccccc2)cn1	33	-30	94*	7	0	1
O=[N+]([O-])c1ccc(Cl)cc1Sc1nc2ccccc2o1	-1	-5	-9	-37	165*	-9
COc1ccc2oc(C(=O)OCC(=O)c3ccc4c(c3)OCCO4)c(C)c2c1	15	0	-2	6	72*	-1
COC[C@H]1CCCN1c1cccc2c1S(=O)(=O)N(C1CC1)CCCO2	x	x	-6	x	x	x
O=C(/C=C/c1ccccc1)NC(=S)Nc1ccccc1	0	1	-1	-7	102*	-1
O=C(C1COc2ccccc2O1)N1CCN(c2ccccc2F)CC1 (stereo not drawn)	15	-3	0	-24	0	5
CC1CCCCC1NC1=NCCCS1 (stereo not drawn)	54*	-1	x	x	x	x
S=c1[nH]ncn1/N=C/c1cccc(Oc2ccccc2)c1	29	0	-5	-2	106*	4
OCCC1CN(CCCc2ccccc2)CCN1Cc1ccc(F)cc1 (stereo not drawn)	56*	1	5	-19	2	-7
CCOc1ccc(CC(=O)Nc2ccc(NC(=O)c3ccco3)cc2)cc1OCC	33	82*	6	-31	0	1
COc1ccc2oc(C(=O)OCC(=O)Nc3cc(S(=O)(=O)N4CCOCC4)ccc3C)c(C)c2c1	x	4	5	-19	0	61*
CN(C(=O)CNc1ccccc1Cl)C1CCS(=O)(=O)C1 (stereo not drawn)	x	x	0	-10	-2	12
Cn1c(=O)c2sccc2n2c(CCCC(=O)NCc3cccnc3)nnc12	-12	3	-5	-3	0	8
C[C@@H]1Cn2cnc(C(=O)Nc3cccc(Cl)c3)c2C(=O)N1	x	x	9	x	x	5
Cc1cc(C)n(CC(=O)N2CCCC(C(=O)c3cccc(OC(C)C)c3)C2)n1 (stereo not drawn)	52*	-8	-3	-14	0	-1
O=C(COc1ccc2c(c1)OCO2)Nc1nccs1	-4	13	7	-9	-1	3
CCOc1cc(OCC)cc(C(=O)N2CCC[C@H]2C(=O)N2CCC[C@H]2C(=O)NCc2cccc(OC)c2)c1	x	x	5	x	x	x
CCN(CC)Cc1c(O)ccc2c1O/C(=C\C=C\c1ccccc1)C2=O	12	93*	-23	-27	2	-451
COc1ccc(/C=C(/NC(=O)c2ccccc2)C(=O)NCCCn2ccnc2)cc1OC	16	3	-6	-10	1	13
COc1cc2c(C#N)c(N3CCc4ccccc4C3)nc(N)c2c(N)n1	21	2	0	-8	-1	62*
Cc1ccc(C2CC(c3cccs3)=NN2C(=O)CCl)cc1 (stereo not drawn)	-9	63*	5	x	1	-1
O=C1CC(C(=O)Nc2ccc(F)cc2)S/C(=N\N=C\c2ccco2)N1 (stereo not drawn)	15	18	-2	-32	0	-3
CC(=O)CSc1nc2cc3c(cc2cc1C#N)OCCO3	4	21	-9	-17	1	80*
COc1ccc(N(C(=O)c2ccncc2)S(=O)(=O)c2ccc(Cl)cc2)cc1	33	2	x	-8	141*	2
